From PubChem BioAssay AID588707 (Southern Research Specialized Biocontainment Screening …, 2011)
Results filed as inconclusive are left out. A number with no mark means an inactive call.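 How the source made its calls: active means viability below 80% at one or more tested concentrations, flagged as toxic; inconclusive means replicate runs disagree on whether the viability criterion is met; inactive means viability at or above 80% at every dose.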

Assay: Vero E6 cell cytotoxicity, dose response, cytotoxicity control for P. falciparum PFM17LAP inhibitor project, M17 leucyl aminopeptidase campaign (AID 588707)
Conditions: CellTiter-Glo luminescence, 72 h; series mostly up to 50 µM; viability: at the top concentration
With `O=C(CSc1nccc(=O)[nH]1)Nc1ccc(Oc2ccccc2)cc1` the “viability” value was 80%. With `O=C(O)c1ccccc1C(=O)Nc1nc2c(s1)CCCC2` the “viability” value was 96.9%. With `N[C@@H](Cc1c[nH]c2ccccc12)C(=O)NO` the “viability” value was 104%. For `COc1ccc(-c2nnc(NC(=O)C3CC(C)=C(C)CC3C(=O)O)s2)cc1` (configuration not stated), the “viability” value was 92.6%. With `O=C(CSc1ccccc1)Nc1cccc2c1C(=O)NC2=O` the “viability” value was 87.4%. With `CC(C)C[C@H](N)C(=O)NO` the “viability” value was 110%. In the case of `COC(=O)c1cc(OC)c(OC)cc1NC(=O)c1sc2nc(C)ccc2c1N`, the “viability” value is reported as 92.5%. For `Cc1ccc(NC(=O)CSc2nc(O)cc(=O)n2Cc2ccccc2)cc1`, the “viability” value was 94.2%. In the case of `O=C(CSc1nc(O)cc(=O)[nH]1)Nc1ccccc1`, the “viability” value is reported as 90.7%. With `NC(N)=NCCC[C@H](N)C(=O)NO` the “viability” value was 107%. For `CC1=C(C)CC(C(=O)Nc2nc(-c3cc(C)ccc3C)c(C)s2)C(C(=O)O)C1` (configuration not stated), the “viability” value was 89%. In the case of `COC(=O)c1c(NC(=O)C2CCCCC2C(=O)O)sc2c1CCC(c1ccccc1)C2` (configuration not stated), the “viability” value is reported as 81.5%. With `O=C(Nc1ccc(Cl)cc1)Nc1ccccc1C(=O)O` the “viability” value was 82.2%. For `COC(=O)c1ccccc1NC(=O)c1ccc2c(Cl)c3c(nc2c1)CCC3`, the “viability” value was 94.4% [at 25 µM]. In the case of `O=C(CSc1nccc(=O)[nH]1)Nc1ccc(N2CCOCC2)cc1`, the “viability” value is reported as 109%. For `COC(=O)c1ccccc1NC(=O)c1cc2cc3ccc(C)cc3nc2s1`, the “viability” value was 92.9% [at 25 µM]. For `O=C1OCCC1Sc1nnc(NC2CCCCC2)s1` (configuration not stated), the “viability” value was 95.9%. In the case of `Cc1cc(SCC(=O)Nc2ccccc2C(=O)O)nc2ccccc12`, the “viability” value is reported as 88.5%. For `COC(=O)c1c(NC(=O)c2ccccc2C(=O)O)sc2c1CCCC2`, the “viability” value was 87.6%. For `COc1cc(NC(=O)CSc2ccccc2)c(C(=O)O)cc1OC`, the “viability” value was 105%. In the case of `COC(=O)c1c(NC(=O)C2CC=CCC2C(=O)O)sc(C)c1-c1ccc(C)cc1` (configuration not stated), the “viability” value is reported as 93.1%. In the case of `Cc1cc(=O)[nH]c(SCC(=O)Nc2ccccc2)n1`, the “viability” value is reported as 94.7%.
